Measured values from PubChem BioAssay (NCI).
“And” between values parts separate entries of the source, which are not always exact repeats. Identical values can stand only once. The panel holds about 83,000 compounds, 20% with a hit somewhere; the sample as a whole holds those more often.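 Growth was measured after 48 h exposure to one concentration of compound in 96-well plates. Values under 10 count as active.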 Values without a mark were called inactive. The source made the active and inactive calls.

Each compound was assayed on HL-60(TB) leukemia (assay: NCI-60 one-dose screen, 48 h (100 = growth as untreated, 0 = no growth, -100 = all killed)). Conditions: 10 µM unless noted.

SMILES | growth
COC(=O)c1cc(C(C)=O)n2c3ccccc3c3ccccc3c12 | 101%
O=C(CSc1nc2c(c(=O)[nH]1)CCCC2)Nc1ccccc1C(=O)O | 95.1%
O=CNc1ccc(-n2cnc3cc(-c4ccc(O)cc4)ccc32)cc1 | 64.2%
Cc1ccc(-c2cc(-c3cc4ccccc4nc3Cl)[nH]c(=S)n2)cc1 | 11.6%
C#C[C@]1(O)CC[C@H]2[C@@H]3CC=C4c5sc(-c6ccc(O)c(O)c6)nc5CC[C@]4(C)[C@H]3CC[C@@]21C | -54.1% (active)
COc1ccc(Nc2ncnc3sc4c(c23)CCN(Cc2ccccc2)C4)cc1 | 68.2%
COc1cccc(-c2ccc(/C=N/NC(=O)c3[nH]c4ccc(Br)cc4c3-c3ccccc3)s2)c1 | -28.2% (active)
O=c1oc2ccc(-c3ccc(F)cc3F)cc2c(=O)n1-c1ccc(F)cc1 | -40.6% (active)
CN1CCCN(Cc2ccc(C(=O)Nc3cccc(Nc4ccc5cc(O)ccc5n4)c3)cc2C(F)(F)F)CC1 | 73.7%
CS(=O)(=O)Nc1cccc(-n2c(COc3ccc(OC(F)(F)F)cc3)nc3ccccc32)c1 | 111% and 95.1%
COC(=O)CSC1=C(C)C(=O)C(OC)=C(OC)C1=O | 45.9%
O=C(/C=C1\C(=O)N(Cc2ccccc2)c2ccccc21)c1cc2ccccc2oc1=O | 93%
CCn1c(SCC(=O)Nc2ccc(-c3nc4ccccc4[nH]3)cc2)nc2ccccc2c1=O | 0.454% (active)
COc1cc(C2CC(c3ccc(F)cc3)=Nc3c(N)nc(N)nc3N2)ccc1Oc1nc(Nc2ccc(F)cc2)nc(N(C)C)n1 (stereo not given) | 14.4%
N#Cc1c(-c2cccc(Cl)c2Cl)cc(-c2ccc3ccccc3c2)[nH]c1=O | 83.8%
O=C1c2cccc3c(N4CCN(Cc5ccccc5)CC4)ccc(c23)C(=O)N1c1cccc(-c2nn(-c3ccccc3)cc2-c2nc3ccccc3s2)c1 | 105%
COc1cc(/C=N/NC(=O)c2ccc(OCc3nc4ccc(C)cc4[nH]3)cc2)cc(OC)c1OC | 33.5%
O=C(Nc1ccc(-c2ccc3c(c2)NC(=O)/C3=C\c2ccc[nH]2)cc1)Nc1ccc(Cl)c(Cl)c1 | 51.8%
N#CC1=C(c2ccco2)Nc2c(c(-c3ccccc3)nn2-c2ccccc2)C12C(=O)Nc1ccc(Br)cc12 (stereo not given) | 51.1%
CN(C(=O)CN1C(=O)/C(=C/c2ccco2)SC1=S)C1CCS(=O)(=O)C1 (stereo not given) | 81.6%

SMILES | growth
Cc1ccc2nc(-c3ccc(-c4nnc(SCC(=O)Nc5ccc(Cl)cc5)o4)cc3)[nH]c2c1 | 53.8%
O=C(N/N=C/c1c[nH]c2ccccc12)Nc1ccc(F)c(Cl)c1 | 15.9%
NS(=O)(=O)c1ccc(N=Nc2c(O)n(CC(=O)Nc3ccccc3)c3ccccc23)cc1 | 48.7%
COc1ccc(-c2nc3cc(C)ccc3n2CC(=O)N=Nc2c(O)[nH]c3ccccc23)cc1 | 8.05% (active)
O=c1onc(-c2cc3ccccc3nc2Cl)n1-c1cccc2ccccc12 | 33.5%
S=c1nc(-c2ccccc2)cc(-c2cc3ccccc3nc2Cl)[nH]1 | 8.96% (active)
O=C(c1ccc(O)cc1)C1[C@H](c2ccc(Br)cc2)[C@@H](c2ccccc2)NC12C(=O)Nc1ccc(Br)cc12 (stereo not given in full) | 12.5%
Cn1cc(-c2nnc(N)nc2-c2c[nH]c3ccccc23)c2cccnc21 | 13.5%
COc1ccc(C2=Nc3c(N)nc(N)nc3NC(c3ccc(Oc4nc(Nc5ccc(F)cc5)nc(N(C)C)n4)c(OC)c3)C2)cc1 (stereo not given) | 32.6%
Cc1ccn2c(C(=O)c3ccc(Br)cc3)cc(-c3cc(-c4ccc(N(C)C)cc4)c(C#N)c(N)n3)c2c1 | 89.5%
CC(=O)OCC1OC(OC2C(COC(C)=O)OC(n3cc(COc4ccc5ccc(=O)oc5c4)nn3)C(OC(C)=O)C2OC(C)=O)C(OC(C)=O)C(OC(C)=O)C1OC(C)=O (stereo not given) | 103%
CCCCCCCCc1ccc(C(=O)Nc2ccc(C)cc2C(=O)O)cc1C | 102%
COc1ccc(-c2ccc(SCC(=O)NCCc3ccc(S(N)(=O)=O)cc3)nn2)cc1 | 60.5%
CC(=O)Nc1cccc(Nc2nc(N[C@H]3CCCc4ccccc43)c3ccccc3n2)c1 | 90.6%
Cc1ccc(C2CC(c3ccc(NC(=O)Nc4ccccc4)cc3)=NN2c2ccc(S(N)(=O)=O)cc2)cc1 (stereo not given) | -42.5% (active)
O=c1[nH]c2ccccc2cc1COc1ccc(Nc2nccc(-c3ccc(Cl)cc3)n2)cc1 | 95%
COC(OC)C1=C(C)OC(N)=C(C#N)C12C(=O)Nc1ccccc12 (stereo not given) | 67.6%
COc1ccccc1Nc1nnc(-c2c[nH]c3ccccc23)o1 | 2.38% (active)
Cc1ccc(CSc2nc(-c3ccc(F)cc3)c(C#N)c(=O)[nH]2)cc1 | 56.6%
Nc1cc2ccccc2c(=O)n1NC(=O)c1ccc(I)cc1 | 77%
